The panel holds about 83,000 compounds, 20% with a hit somewhere; the sample as a whole holds those more often.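 Interpretation: 100, growth as untreated; towards 0, rising growth inhibition; 0, no net growth; 0 to -100, cell death. Compounds scoring below 10 were considered active.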 A number with no mark means an inactive call. The source made the active and inactive calls.
Experiments:
Assay in all cases: NCI-60 one-dose screen, 48 h (100 = growth as untreated, 0 = no growth, -100 = all killed)
Details in all cases: 10 µM unless noted
[1] = tested on: DU-145 prostate
[2] = tested on: K-562 leukemia
[3] = tested on: MALME-3M melanoma
[4] = tested on: MDA-MB-231 breast
[5] = tested on: RXF 393 renal
[6] = tested on: SF-268 CNS
[7] = tested on: SF-295 CNS
[8] = tested on: SF-539 CNS
[9] = tested on: UACC-257 melanoma
[10] = tested on: M14 melanoma

Clc1cccc(N2COOC3(OOC2)C2CC4CC(C2)CC3C4)c1
growth [1]: 89.6%
growth [2]: 66.2%
growth [3]: 73.5%
growth [4]: 98.9%
growth [5]: 92.1%
growth [6]: 83.8%
growth [7]: 86.1%
growth [8]: 73.3%
growth [9]: 98%
growth [10]: 93.8%

C/C(=C\c1cc(C(F)(F)F)nn1CCNC(=O)OC(C)(C)C)[C@@H]1C[C@@H]2O[C@]2(C)CCC[C@H](C)[C@H](O)[C@@H](C)C(=O)C(C)(C)[C@@H](O)CC(=O)O1
growth [1]: 63.2%
growth [2]: 31.9%
growth [3]: 70%
growth [4]: 58.8%
growth [5]: 53.2%
growth [6]: 60.4%
growth [7]: 75.5%
growth [8]: 57.5%
growth [9]: 83.5%
growth [10]: 50.1%

CC1[C@H](C)OC(=O)CC(O)CC(O)CC(O)CCC(O)C(O)C[C@]2(O)CC(O)C(C(=O)O)C(CC(OC3O[C@H](C)[C@@H](O)[C@H](N)[C@@H]3O)/C=C/C=C/C=C/C=C/CC/C=C/C=C/[C@H](C)[C@H]1O)O2 (stereo not given in full)
growth [1]: 96.7%
growth [2]: 111%
growth [3]: 99.3%
growth [4]: 92.9%
growth [5]: 107%
growth [6]: 109%
growth [7]: 102%
growth [8]: 96.1%
growth [9]: 101%
growth [10]: 98.6%

CCCCCCCC[N+](C)(CCCCCCCC)CCCCCCCC
growth [1]: -100% (active)
growth [2]: 86.9%
growth [3]: -91.7% (active)
growth [4]: -87% (active)
growth [5]: -100% (active)
growth [6]: -100% (active)
growth [7]: -94.8% (active)
growth [8]: -100% (active)
growth [9]: -95.2% (active)
growth [10]: -94.1% (active)

NC(=O)c1c(Br)n(C2OC(CO)C(O)C2O)c2ncnc(N)c12 (stereo not given)
growth [1]: 1.13% (active)
growth [2]: 1.67% (active)
growth [3]: 13.2%
growth [4]: 50.6%
growth [5]: -16.4% (active)
growth [6]: 20.1%
growth [7]: 38.9%
growth [8]: 13.7%
growth [9]: -0.624% (active)
growth [10]: 2.28% (active)

CC(=O)C(c1c(O)c2ccccc2oc1=O)c1cc(=O)oc2c1ccc1ccccc12 (stereo not given)
growth [1]: 115%
growth [2]: 96.7%
growth [3]: 98.7%
growth [4]: 89.8%
growth [5]: 97%
growth [6]: 103%
growth [7]: 96.3%
growth [8]: 92.7%
growth [9]: 102%
growth [10]: 102%

COC(=O)[C@H](Cc1ccccc1)NC(=O)c1csc([C@@H](C[C@H](C(C)C)N(C)C(=O)[C@@H](NC(=O)[C@H]2CCCN2C)C2CC2)OC(C)=O)n1
growth [1]: 7.69% (active)
growth [2]: 1.55% (active)
growth [3]: 62.9%
growth [4]: 6.1% (active)
growth [5]: 23.3%
growth [6]: 24.4%
growth [7]: -4.82% (active)
growth [8]: -24.9% (active)
growth [9]: 61.9%
growth [10]: 1.22% (active)

C=COC(=O)CCN1CC1
growth [1]: 113%
growth [2]: 111%
growth [3]: 112%
growth [4]: 103%
growth [5]: 111%
growth [6]: 106%
growth [7]: 101%
growth [8]: 103%
growth [9]: 105%
growth [10]: 102%

CC[C@H](C)[C@H](NC(=O)NC(C)(C)C)C(=O)N(C)[C@H](C[C@@H](OC(C)=O)c1nc(C(=O)N[C@@H](Cc2ccccc2)C[C@H](C)C(=O)OC)cs1)C(C)C
growth [1]: 1.97% (active)
growth [2]: 7.43% (active)
growth [3]: 48.8%
growth [4]: 13%
growth [5]: 32.6%
growth [6]: 21.8%
growth [7]: 12.2%
growth [8]: 2.57% (active)
growth [9]: 43.8%
growth [10]: 2.12% (active)

CCC(O)(CN)c1ccccc1 (stereo not given)
growth [1]: 107%
growth [2]: 107%
growth [3]: 101%
growth [4]: 101%
growth [5]: 110%
growth [6]: 100%
growth [7]: 92.6%
growth [8]: 99%
growth [9]: 91.9%
growth [10]: 95%

C[C@]12C[C@@H](CO)[C@H](O)C[C@@H]1CC[C@@H]1[C@@H]2CC[C@]2(C)[C@@H](O)CC[C@@H]12
growth [1]: 106%
growth [2]: 74.7%
growth [3]: 90.6%
growth [4]: 111%
growth [5]: 113%
growth [6]: 103%
growth [7]: 113%
growth [8]: 95.8%
growth [9]: 90.4%
growth [10]: 103%

CC(=O)OC[C@]1(C)C=C2C(=O)[C@](C)(O)C3(CC3)C(C)=C2[C@H]1O
growth [1]: -19.4% (active)
growth [2]: 27.2%
growth [3]: -78.8% (active)
growth [4]: -28.1% (active)
growth [5]: -79.4% (active)
growth [6]: -8.2% (active)
growth [7]: -19.3% (active)
growth [8]: -68.9% (active)
growth [9]: -28.9% (active)
growth [10]: -66.9% (active)

Clc1cccc(Cl)c1Cl
growth [1]: 101%
growth [2]: 84.9%
growth [3]: 103%
growth [4]: 117%
growth [5]: 122%
growth [6]: 97.5%
growth [7]: 95.1%
growth [8]: 100%
growth [9]: 86.6%
growth [10]: 94.7%

O=C(CC1(O)C(=O)N(Cc2ccccc2)c2ccccc21)c1ccc(C(=O)NCC2CCC3(CC2)OOC2(CCCCC2)OO3)cc1 (stereo not given)
growth [1]: -100% (active)
growth [2]: -48.3% (active)
growth [3]: -73% (active)
growth [4]: -65.8% (active)
growth [5]: -81% (active)
growth [6]: -62% (active)
growth [7]: 10.7%
growth [8]: -83.2% (active)
growth [9]: -21% (active)
growth [10]: 13.1%

C=C(C)[C@@]12OC3(/C=C/C=C/CCCCC)O[C@@H]1[C@@H]1[C@@H]4O[C@]4(CO)[C@@H](O)[C@]4(O)C(=O)C(C)=C[C@H]4[C@@]1(O3)[C@H](C)[C@H]2OC(=O)c1ccccc1
growth [1]: 38.4%
growth [2]: 24.9%
growth [3]: 88.3%
growth [4]: 52%
growth [5]: 71%
growth [6]: 40.7%
growth [7]: 39.6%
growth [8]: 63.8%
growth [9]: 97%
growth [10]: 36.3%

COC(=O)N[C@H]1CCc2c(Br)c(OC)c(OC)c(OC)c2-c2ccc(SC)c(=O)cc21
growth [1]: -1.4% (active)
growth [2]: 6.78% (active)
growth [3]: 28.6%
growth [4]: -12.3% (active)
growth [5]: 16.8%
growth [6]: 17.7%
growth [7]: 9.53% (active)
growth [8]: -6.59% (active)
growth [9]: 67.4%
growth [10]: 2.58% (active)

O=C(CC1(O)C(=O)N(Cc2ccccc2)c2ccc(Br)cc21)c1ccc(C(=O)NCC2CCC3(CC2)OOC2(CCCCC2)OO3)cc1 (stereo not given)
growth [1]: -98.8% (active)
growth [2]: -5.58% (active)
growth [3]: -68.1% (active)
growth [4]: -73.9% (active)
growth [5]: -76.5% (active)
growth [6]: -1.12% (active)
growth [7]: 29.3%
growth [8]: -85.1% (active)
growth [9]: 57%
growth [10]: 41.9%

COc1cc(/C=C\c2cc(OC)c(OC)c(OC)c2)cc(NS(=O)(=O)c2cccc(Cl)c2)c1OC
growth [1]: -31.6% (active)
growth [2]: 11.2%
growth [3]: 112%
growth [4]: 27%
growth [5]: 37.8%
growth [6]: -2.74% (active)
growth [7]: 13.8%
growth [8]: -0.958% (active)
growth [9]: 57.3%
growth [10]: 9.89% (active)

COC(=O)[C@@H](C)C[C@H](Cc1ccc2ccccc2c1)NC(=O)c1csc([C@@H](C[C@H](C(C)C)N(C)C(=O)[C@@H](NC(=O)[C@H]2CCCCN2C)C(C)C)OC(C)=O)n1
growth [1]: 46.6%
growth [2]: 25.7%
growth [3]: 63.1%
growth [4]: 21.2%
growth [5]: 49.1%
growth [6]: 29.4%
growth [7]: 56.7%
growth [8]: 10.4%
growth [9]: 77%
growth [10]: 24.6%

CO[C@H](C(=O)O)[C@@H]1Cc2cc3cc(OC4CC(OC5CC(O)C(O)C(C)O5)C(O)C(C)O4)c(C)c(O)c3c(O)c2C(=O)[C@H]1OC1CC(OC2CC(OC3CC(C)(O)C(O)C(C)O3)C(O)C(C)O2)C(O)C(C)O1 (stereo not given in full)
growth [1]: 21.5%
growth [2]: 11.8%
growth [3]: -10.4% (active)
growth [4]: 19.9%
growth [5]: -57.1% (active)
growth [6]: 29.3%
growth [7]: 11.2%
growth [8]: -23.1% (active)
growth [9]: 7.77% (active)
growth [10]: -8.35% (active)

CCCC[C@H](NC(=O)[C@H]1CCCN1C)C(=O)N(C)[C@H](C[C@@H](OC(C)=O)c1nc(C(=O)N[C@@H](Cc2ccccc2)C[C@H](C)C(=O)OCC)cs1)C(C)C
growth [1]: 12.8%
growth [2]: 9.85% (active)
growth [3]: 49.5%
growth [4]: 3.51% (active)
growth [5]: 25.3%
growth [6]: 25.8%
growth [7]: 13.3%
growth [8]: 0.375% (active)
growth [9]: 46.1%
growth [10]: -12% (active)

O=C(CC1(O)C(=O)N(Cc2ccccc2)c2ccc(Cl)cc21)c1ccc(C(=O)NCC2CCC3(CC2)OOC2(CCCCC2)OO3)cc1 (stereo not given)
growth [1]: -97.6% (active)
growth [2]: -49% (active)
growth [3]: -70.3% (active)
growth [4]: -74.9% (active)
growth [5]: -80.5% (active)
growth [6]: -49.6% (active)
growth [7]: -8.3% (active)
growth [8]: -81.1% (active)
growth [9]: 26.4%
growth [10]: 25.5%

O=[N+]([O-])CC(O)C(Cl)(Cl)Cl (stereo not given)
growth [1]: 117%
growth [2]: 113%
growth [3]: 97.5%
growth [4]: 122%
growth [5]: 116%
growth [6]: 101%
growth [7]: 102%
growth [8]: 92.6%
growth [9]: 111%
growth [10]: 104%

COC(=O)[C@@]1(O)C[C@H]2O[C@]1(C)n1c3ccccc3c3c4c(c5c6ccccc6n2c5c31)C(=O)NC4
growth [1]: -10.9% (active)
growth [2]: 0.0974% (active)
growth [3]: -81% (active)
growth [4]: -49.1% (active)
growth [5]: -93.9% (active)
growth [6]: -28.8% (active)
growth [7]: -93.4% (active)
growth [8]: -88% (active)
growth [9]: -47.2% (active)
growth [10]: -67.5% (active)

C[C@@]1(CCCCCCCCCc2ccc(O)cc2)C[C@]2(C)OC(=O)C[C@@H]2OO1
growth [1]: 130%
growth [2]: 70%
growth [3]: 105%
growth [4]: 105%
growth [5]: 120%
growth [6]: 123%
growth [7]: 91.9%
growth [8]: 139%
growth [9]: 102%
growth [10]: 99.8%

— PubChem BioAssay (NCI)
